# Where “and” joins values, the source holds several entries; their conditions need not be identical. Equal entries are not always repeated. Inconclusive results are not listed. Where a call stands in place of a potency, no number is given. Where a structure was tested more than once in an assay, its records may differ in their call. Calls of active or inactive are those of the source. Unless noted, the call rests on the fitted dose curve; in most records, active means well fitted curve in the direction sought with a large enough effect in the repeat runs; inconclusive means weak or mixed curves; inactive means no such curve, though single readings can be large; an effect the other way counts as inactive or inconclusive.
# Assays:
# [1] = Caspase-3/7 induction in HepG2 cells by small molecules, qHTS assay (AID 1346978); further: nearly all actives have a fitted effect of over 15% in size; further: potency means the concentration at half of the fitted maximal effect
# Summary of the method: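 Wild-type HepG2 cells (2,000/well) were settled 5 h at 37 C, 5% CO2, then exposed to compounds in DMSO for 17 h. Caspase-3/7 activity was read by luminescence 30 min after adding Caspase-Glo 3/7 reagent at room temperature.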
# [2] = Caspase-3/7 induction in CHO-K1 cells by small molecules, qHTS cell viability counter screen (AID 1346979); further: nearly all actives have a fitted effect of over 35% in size; further: potency means the concentration at half of the fitted maximal effect
# Summary of the method: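 Wild-type CHO-K1 cells were seeded at 1,500 per well, rested 5hr at 37 C, then exposed to compounds in DMSO. After 16hr, CellTiter-Fluor reagent was added and fluorescence read 1hr later as the viability measure.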
# [3] = Caspase-3/7 induction in CHO-K1 cells by small molecules, qHTS assay (AID 1346980); further: nearly all actives have a fitted effect of over 15% in size
# Summary of the method: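 Wild-type cells were seeded at 1,500 per well and settled 5 hr at 37 C, 5% CO2, then exposed to DMSO-dissolved compounds for 17 hr. Caspase-Glo 3/7 reagent was added, and luminescence was read after 30min at room temperature.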
# [4] = Caspase-3/7 induction in HepG2 cells by small molecules, qHTS cell viability counter screen (AID 1346981); further: nearly all actives have a fitted effect of over 30% in size; further: potency means the concentration at half of the fitted maximal effect
# Summary of the method: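 CellTiter-Fluor fluorescence measured viability in the same wells used for Caspase-Glo 3/7. HepG2 (wild type) at 2,000 cells/well were pre-incubated 5 hr, dosed, and given reagent at 16 hr, with 1 hr further at 37C.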
# [5] = biological target: Nuclear receptor subfamily 1 group I member 2 (Homo sapiens) (UniProt O75469); test: Human pregnane X receptor (PXR) small molecule agonists, qHTS assay (AID 1346982); further: nearly all actives have a fitted effect of over 35% in size; further: potency means the concentration at half of the fitted maximal effect
# Chain of Nuclear receptor subfamily 1 group I member 2 (Homo sapiens) (O75469 whole entry, looked up): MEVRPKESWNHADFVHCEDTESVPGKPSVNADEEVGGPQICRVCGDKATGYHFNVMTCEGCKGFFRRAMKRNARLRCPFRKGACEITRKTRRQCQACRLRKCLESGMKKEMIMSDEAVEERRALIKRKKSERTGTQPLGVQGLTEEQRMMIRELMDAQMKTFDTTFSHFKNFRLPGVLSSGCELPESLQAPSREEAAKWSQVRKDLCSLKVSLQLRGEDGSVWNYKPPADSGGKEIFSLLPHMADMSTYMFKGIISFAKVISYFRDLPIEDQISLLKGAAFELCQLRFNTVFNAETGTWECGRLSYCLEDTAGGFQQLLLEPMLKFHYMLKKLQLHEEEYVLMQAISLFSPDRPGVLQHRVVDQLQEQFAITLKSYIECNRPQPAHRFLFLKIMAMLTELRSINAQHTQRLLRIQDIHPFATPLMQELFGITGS
# Summary of the method: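 Agonist mode: luminescence from ONE-Glo after 24 h compound exposure at 37C in HepG2 cells carrying hPXR-responsive CYP3A4 luciferase, plated in charcoal-stripped serum medium 5 h beforehand.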
# [6] = biological target: Acetylcholinesterase (Homo sapiens) (UniProt P22303); test: Acetylcholinesterase (AChE) small molecule antagonists: colormetric cell-based qHTS assay (AID 1347395; calls by dose curve; further: nearly all actives have a fitted effect of over 30% in size; further: potency means the concentration at half of the fitted maximal effect)
# Chain of Acetylcholinesterase (Homo sapiens) (P22303 whole entry, looked up): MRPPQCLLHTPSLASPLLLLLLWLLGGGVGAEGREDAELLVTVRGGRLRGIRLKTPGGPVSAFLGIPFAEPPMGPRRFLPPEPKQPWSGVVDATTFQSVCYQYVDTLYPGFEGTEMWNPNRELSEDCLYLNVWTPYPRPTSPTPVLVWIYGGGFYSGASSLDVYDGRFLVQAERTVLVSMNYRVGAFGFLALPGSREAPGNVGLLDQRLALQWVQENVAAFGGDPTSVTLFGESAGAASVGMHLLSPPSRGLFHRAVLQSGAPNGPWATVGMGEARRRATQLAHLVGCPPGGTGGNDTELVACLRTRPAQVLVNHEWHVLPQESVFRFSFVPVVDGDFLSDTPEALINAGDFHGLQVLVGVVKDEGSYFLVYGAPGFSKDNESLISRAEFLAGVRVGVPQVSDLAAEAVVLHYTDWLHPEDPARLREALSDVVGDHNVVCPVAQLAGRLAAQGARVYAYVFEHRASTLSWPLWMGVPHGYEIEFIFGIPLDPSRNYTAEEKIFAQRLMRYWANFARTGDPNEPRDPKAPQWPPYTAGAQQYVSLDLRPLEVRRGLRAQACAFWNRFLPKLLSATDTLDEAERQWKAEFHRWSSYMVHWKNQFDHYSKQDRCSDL
# Summary of the method: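 SH-SY5Y cells, plated overnight at 37 C, were exposed to compounds for 30 min at 37 C and 5% CO2. Acetylthiocholine plus DTNB was then added, and thiocholine from endogenous AChE was quantified colorimetrically after 90 min at 37 C.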
# [7] = biological target: Acetylcholinesterase (Homo sapiens) (UniProt P22303); test: Acetylcholinesterase (AChE) small molecule antagonists: enzyme-based qHTS assay (AID 1347397; calls by dose curve; further: nearly all actives have a fitted effect of over 55% in size; further: potency means the concentration at half of the fitted maximal effect); details: Potency: AChE enzyme activity inhibition
# Summary of the method: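 Tox21 library chemicals are tested in qHTS format against recombinant human AChE. The enzyme, dispensed at 50 mU/mL, sits with compound for 30 min at room temperature. A DTNB–acetylthiocholine cocktail follows, and colour is read after 10 min.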
# [8] = biological target: Nuclear receptor subfamily 1 group I member 2 (Homo sapiens) (UniProt O75469); test: CYP3A4 induction through human pregnane X receptor (PXR) by small molecules, qHTS assay (AID 1346984); further: nearly all actives have a fitted effect of over 40% in size; further: potency means the concentration at half of the fitted maximal effect
# Summary of the method: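 Read-out is luminescence after One-Glo addition, following a 3 hr, 37C incubation with Luciferin-IPA CYP3A4 substrate (3uM final). Before that, compounds were on DPX-2 cells (HepG2 co-transfected with PXR element plus CYP3A4-promoter luciferase) for 24 hr at 37C.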
# [9] = biological target: Nuclear receptor subfamily 1 group I member 2 (Homo sapiens) (UniProt O75469); test: Human pregnane X receptor (PXR) activation by small molecules, qHTS assay (AID 1346985); further: nearly all actives have a fitted effect of over 40% in size
# Summary of the method: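 DPX-2 cells (HepG2 co-transfected with a PXR response element and a CYP3A4-promoter luciferase construct) were seeded at 2,000 per well, rested 5 hr at 37C, then exposed to DMSO-dissolved compounds for 24 hr. Activation was read as luciferase luminescence.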
# [10] = biological target: Nuclear receptor subfamily 1 group I member 2 (Rattus norvegicus) (UniProt Q9R1A7); test: Rat pregnane X receptor (rPXR) activation by small molecules, qHTS assay (AID 1346983); details: rPXR luciferase reporter cells, One-Glo luminescence, 24 h; max activation: stronger effect = higher value; further: nearly all actives have a fitted effect of over 20% in size
# Chain of Nuclear receptor subfamily 1 group I member 2 (Rattus norvegicus) (Q9R1A7 whole entry, looked up): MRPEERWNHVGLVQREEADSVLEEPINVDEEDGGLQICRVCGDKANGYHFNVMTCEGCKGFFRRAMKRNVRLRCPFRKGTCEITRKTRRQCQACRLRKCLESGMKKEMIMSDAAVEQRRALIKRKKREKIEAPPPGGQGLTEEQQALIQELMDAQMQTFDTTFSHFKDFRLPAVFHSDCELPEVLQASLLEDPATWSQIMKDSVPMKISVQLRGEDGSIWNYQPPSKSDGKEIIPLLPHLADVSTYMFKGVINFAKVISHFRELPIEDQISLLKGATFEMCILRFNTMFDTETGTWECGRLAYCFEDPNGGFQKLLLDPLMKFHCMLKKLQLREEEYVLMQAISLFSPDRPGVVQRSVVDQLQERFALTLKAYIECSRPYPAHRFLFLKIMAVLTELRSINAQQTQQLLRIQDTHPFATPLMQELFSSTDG
# Summary of the method: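 Cell-based rPXR luciferase reporter assay, 2,000 cells per well, rested 5hr at 37 C before compound addition in DMSO, then 24 hr at 37 C. One-Glo reagent was added and luminescence read after 30 min at room temperature.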
Structure (SMILES),Potency [1],Potency [2],Potency [3],Potency [4],Potency [5],Potency [6],Potency [7],Potency [8],Potency [9],caspase activation [1],caspase-3/7 activation [3],max activation [10]
CCCCCCCCc1ccc(O)cc1,43.5 µM (active),–,–,–,–,–,–,–,–,–,–,–
COc1ccc(/C(=C/C(=O)N2CCOCC2)c2ccc(Cl)cc2)cc1OC,inactive,inactive,inactive,inactive,15.4 µM (active),inactive,inactive,–,–,–,–,–
CCCCCCCCCCCCCCCC[n+]1ccccc1,inactive,25.5 µM (active) [middle of 4 runs],inactive,63.9 µM (active) and 61.1 µM (active) and 26.9 µM (active),10.1 µM (active) and inactive and 12 µM (active),–,–,inactive,inactive,–,–,–
[Hg+2].[I-].[I-],inactive,21.7 µM (active),inactive,61.1 µM (active),2.43 µM (active),inactive,–,–,–,–,–,–
CN(CCCC(=O)c1cccnc1)N=O,inactive,inactive,inactive,inactive,inactive,inactive,inactive,–,–,–,–,–
CN(C)C(=S)[S-].CN(C)C(=S)[S-].[Cu+2],–,1.67 µM (active),–,7.45 µM (active),–,–,–,–,–,-18.7% [at 19 µM] (inactive),-5.91% [at 19 µM] (inactive),–
Clc1ccc(C(c2ccc(Cl)cc2)C(Cl)(Cl)Cl)cc1,inactive,69.1 µM (active) and inactive,inactive,inactive,17.4 µM (active) and 13.3 µM (active),inactive,inactive,22.4 µM (active),inactive,–,–,8.77% (inactive)
CC(=O)OC1(c2ccccc2)CCN(CCc2ccccc2)CC1,inactive,inactive,inactive,inactive,11.1 µM (active),inactive,inactive,–,–,–,–,–
O=c1ssc(Cl)c1Cl,inactive,27.3 µM (active),inactive,inactive,27.3 µM (active),inactive,inactive,–,–,–,–,–
Cc1ccc(OP(=O)(Oc2ccccc2)Oc2ccccc2)cc1,inactive,inactive,inactive,inactive,13.9 µM (active),20.3 µM (active),20.3 µM (active),–,–,–,–,–
Cl/C=C\CCl,inactive,inactive,inactive,inactive,inactive,inactive,inactive,–,–,–,–,–
Cn1cc(C2=C(c3cn(C4CCN(Cc5ccccn5)CC4)c4ccccc34)C(=O)NC2=O)c2ccccc21,inactive,10.6 µM (active),inactive,10.6 µM (active),inactive,inactive,inactive,–,–,–,–,–
BrCBr,inactive,inactive,inactive,inactive,inactive,inactive,inactive,–,–,–,–,–
Oc1ccc(I)cc1,inactive,inactive,inactive,inactive,inactive,inactive,inactive,–,–,–,–,–

# Source: PubChem BioAssay (Tox21)
